Experimental data published in PubChem BioAssay.
Several values for one entry are separate records, joined by “and”; a condition that tells them apart may be missing. Equal values may be shown once. For some assays here: Entries with a potency or affinity are not part of this list. Activity calls are given as the source filed them.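 How the source made its calls, unless noted: active means compounds killing one labelled cell type while sparing the other, by normalised counts and ratio limits, not self-fluorescent; inactive means the rest.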

Assays:
[1] = polyglutamine-triggered caspase-3 activation inhibitors, cell-based (AID 1583); conditions: polyglutamine-induced caspase-3 activation, cell assay; stronger effect = higher value;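 tested at 10 µM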
[2] = suppressors of polyQ aggregation in yeast, 75Q-TubU reporter (AID 1593); conditions: Yeast 75Q polyglutamine aggregation reporter
[3] = rescue of polyQ-huntingtin neuronal dysfunction in worms, whole organism, C. elegans mechanosensory neurons, N-terminal huntingtin (AID 1599); conditions: touch response, stronger effect = higher value
[4] = inhibitors of mitochondrial cytochrome c release, biochemical, purified mitochondria (AID 1603); conditions: stronger effect = lower value;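 further: mouse liver mitochondria challenged with calcium chloride; signal normalized to the plate average as 100%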
[5] = inhibitors of polyQ protein aggregation (AID 1604); conditions: polyglutamine-induced protein aggregation inhibition assay; stronger effect = higher value; tested at 2.5 µM
[6] = enhancers of glutamate uptake in motor neurons, MN-1 cell line (AID 1612); conditions: MN-1 motor neuron cells, stronger effect = higher value;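 further: tested at 1 µM final; 0% = mean of DMSO vehicle wells on each plate; positive means more glutamate uptake than control and negative means less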
[7] = reducers of polyQ inclusions in PC12 cells, cell-based, NGF-treated PC12, GFPQ80 (AID 1614); conditions: PC12 NGF-treated GFP-polyQ80 inclusion reduction;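 further: lower means fewer inclusions and 0 means no inclusions at all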
[8] = suppressors of polyglutamine aggregation in yeast, 75Q-TubH (AID 1616); conditions: S. cerevisiae 75Q-TubH polyglutamine aggregation suppression; stronger effect = higher value
[9] = hESC survival regulators, cell-based (AID 493140; call rule not given here;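 further: cells exposed to compounds for four days before counting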); conditions: human embryonic stem cell survival screen; stronger effect = higher value
[10] = target: 6-phosphogluconate dehydrogenase, decarboxylating (Homo sapiens) (UniProt P52209); experiment: 6PGD enzyme inhibitors, primary screen, biochemical, human, recombinant enzyme, NADPH absorbance (AID 1159550;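 active means at least 20% inhibition of 6-phosphogluconate dehydrogenase activity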); conditions: recombinant 6PGD, NADPH absorbance 341 nm; at 10 µM; stronger effect = higher value
[11] = differential killing of epithelial or mesenchymal cells, primary screen, imaging, PC-3E GFP, TEM4-18 mCherry, co-culture (AID 1345086); conditions: imaging cell counts, at 1 µM; for red/green cell ratio (normalised): actives lie on both sides, counts scaled to control wells, 1 = unselective;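 on all read-outs here: cells exposed to compound for 72 h before imaging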;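 on red/green cell ratio (normalised): normalised mesenchymal count divided by normalised epithelial count so high means epithelial killing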
[12] = survival rescue of mitochondrial mutant cells in low glucose, primary screen, MELAS cybrids, Rieske KO mouse fibroblasts, CellTiter-Glo (AID 1508586;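 active means mean z-score across replicates of 1.96 or higher in either the MELAS or the Rieske mutant cell line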;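 further: z relative to plate mean and SD of compound and empty wells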)
[13] = target: NAD(+) hydrolase SARM1 (Homo sapiens) (UniProt Q6SZW1); experiment: SARM1 TIR NADase inhibitors, cell lysate, NAD-Glo luminescence (AID 1508614;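 active means compound whose remaining NAD level is above about 45 nM, limit read from the data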); conditions: SAM-TIR HEK293T lysate NADase, at 1 µM, stronger effect = higher value
[14] = target: Mitogen-activated protein kinase 7 (Homo sapiens) (UniProt Q13164); experiment: ERK5 transactivation activators in reporter cells, primary screen, cell-based, HTS (AID 1508626;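 active means luciferase signal above three times the same-plate solvent-only control wells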;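 further: luciferase driven by Gal4-ERK5 fusion binding five Gal4 sites before minimal TATA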); conditions: HeLa Gal4-ERK5 transactivation, 18 h, at 5 µM, stronger effect = higher value
[15] = viability rescue of complex I mutant cybrids, primary screen, cell-based, galactose medium, ATP luminescence (AID 1645843;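 active means z-score of at least 1.8 in each of two replicates, scored against plate mean and spread of sample wells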;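 further: positive z means more ATP and so rescue of galactose-driven cybrid death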); conditions: complex I mutant cybrid cells, 72 h, stronger effect = higher value
[16] = liver-stage malaria parasite growth inhibition, primary screen, cell-based, HepG2, luciferase luminescence, HepG2 viability (AID 624349; in the data active means parasite load remaining mostly below about 12%, no sharp cut-off; inactive means mostly above about 10%;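 further: 100% = mean of DMSO negative control wells on the same plate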); conditions: P. berghei liver stage in HepG2, luciferase luminescence, concentration not given here; parasite load remaining: stronger effect = lower value; viability: measured here: HepG2 viability without parasites
[17] = sensitizers of A549 cells to miR-34 induction, primary screen, imaging, A549 dox-inducible miR-34, nuclei and caspase counts (AID 1347080;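 active means compounds whose cell count with miR-34 switched on is under 0.7 times the count with it off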); conditions: A549 miR-34 inducible, Hoechst nuclei count, 48 h
[18] = measured here: epithelial PC-3E GFP cell survival
[19] = measured here: mesenchymal TEM4-18 mCherry cell survival
[20] = stronger effect = lower value, cell number ratio, induced over uninduced
[21] = measured here: relative caspase fold change +Dox/-Dox
[22] = measured here: total cells with miR-34 induction, stronger effect = lower value
[23] = measured here: total cells without miR-34 induction

Chain of NAD(+) hydrolase SARM1 (Homo sapiens) (Q6SZW1 whole entry, looked up, the tested form may be a part): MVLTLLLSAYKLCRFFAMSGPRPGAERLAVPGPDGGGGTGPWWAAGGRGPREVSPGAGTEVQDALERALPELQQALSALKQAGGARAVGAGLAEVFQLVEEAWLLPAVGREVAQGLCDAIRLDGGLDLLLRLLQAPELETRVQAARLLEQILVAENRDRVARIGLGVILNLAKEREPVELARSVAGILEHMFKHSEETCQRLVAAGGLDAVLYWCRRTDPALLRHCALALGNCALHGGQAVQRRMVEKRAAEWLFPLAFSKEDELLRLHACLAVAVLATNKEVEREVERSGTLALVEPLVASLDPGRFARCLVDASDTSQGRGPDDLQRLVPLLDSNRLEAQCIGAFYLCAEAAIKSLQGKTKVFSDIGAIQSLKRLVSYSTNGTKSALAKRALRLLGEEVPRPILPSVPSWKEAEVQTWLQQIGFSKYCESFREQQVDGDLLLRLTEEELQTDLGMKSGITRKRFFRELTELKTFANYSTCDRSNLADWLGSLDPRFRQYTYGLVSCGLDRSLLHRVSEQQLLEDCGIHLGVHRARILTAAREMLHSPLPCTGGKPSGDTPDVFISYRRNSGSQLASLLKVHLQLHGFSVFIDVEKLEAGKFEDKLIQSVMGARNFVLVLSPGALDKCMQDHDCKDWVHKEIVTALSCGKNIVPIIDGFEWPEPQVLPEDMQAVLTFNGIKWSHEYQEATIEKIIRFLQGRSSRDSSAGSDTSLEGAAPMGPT
Chain of 6-phosphogluconate dehydrogenase, decarboxylating (Homo sapiens) (P52209 whole entry, looked up): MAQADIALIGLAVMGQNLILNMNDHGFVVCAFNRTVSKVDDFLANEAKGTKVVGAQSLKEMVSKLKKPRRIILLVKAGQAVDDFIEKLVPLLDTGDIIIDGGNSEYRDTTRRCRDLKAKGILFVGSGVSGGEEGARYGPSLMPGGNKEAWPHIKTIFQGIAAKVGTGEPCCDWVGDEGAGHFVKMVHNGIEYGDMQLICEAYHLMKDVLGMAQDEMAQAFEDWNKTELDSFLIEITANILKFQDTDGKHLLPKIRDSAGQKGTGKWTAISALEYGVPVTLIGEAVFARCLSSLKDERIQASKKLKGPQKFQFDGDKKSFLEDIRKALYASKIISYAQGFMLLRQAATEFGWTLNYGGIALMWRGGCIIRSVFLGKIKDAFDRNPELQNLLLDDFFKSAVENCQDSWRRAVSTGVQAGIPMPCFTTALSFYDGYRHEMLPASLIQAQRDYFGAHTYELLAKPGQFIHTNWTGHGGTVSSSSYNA
Chain of Mitogen-activated protein kinase 7 (Homo sapiens) (Q13164 whole entry, looked up, the tested form may be a part): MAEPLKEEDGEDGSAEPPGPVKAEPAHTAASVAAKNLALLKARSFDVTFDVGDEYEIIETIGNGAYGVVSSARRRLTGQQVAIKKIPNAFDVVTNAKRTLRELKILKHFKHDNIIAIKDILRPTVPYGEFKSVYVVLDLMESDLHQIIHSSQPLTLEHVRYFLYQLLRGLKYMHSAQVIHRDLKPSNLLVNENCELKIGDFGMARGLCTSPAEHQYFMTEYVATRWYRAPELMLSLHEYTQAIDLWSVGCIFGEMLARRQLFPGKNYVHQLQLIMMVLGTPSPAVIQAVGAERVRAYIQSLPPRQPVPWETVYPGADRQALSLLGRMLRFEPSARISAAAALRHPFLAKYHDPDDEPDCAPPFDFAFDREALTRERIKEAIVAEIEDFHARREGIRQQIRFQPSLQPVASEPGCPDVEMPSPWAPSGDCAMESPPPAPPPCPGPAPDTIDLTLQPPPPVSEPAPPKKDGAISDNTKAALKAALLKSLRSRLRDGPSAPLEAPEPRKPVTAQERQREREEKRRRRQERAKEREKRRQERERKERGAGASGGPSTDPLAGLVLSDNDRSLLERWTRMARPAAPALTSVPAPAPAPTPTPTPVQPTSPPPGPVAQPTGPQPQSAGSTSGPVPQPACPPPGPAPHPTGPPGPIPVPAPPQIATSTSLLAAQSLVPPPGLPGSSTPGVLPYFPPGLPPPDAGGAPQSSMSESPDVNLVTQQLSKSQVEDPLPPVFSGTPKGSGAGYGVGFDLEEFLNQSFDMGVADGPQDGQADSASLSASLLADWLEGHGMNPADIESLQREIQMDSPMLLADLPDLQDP

CC(C(=O)O)c1cccc(Oc2ccccc2)c1 (configuration not stated)
inhibition [1]: -4.11% | score [2]: 0.02 | rescue above control [3]: 4.41 | cytochrome c release ratio [4]: 0.68 | inhibition of aggregation [5]: 72.7% | glutamate uptake change [6]: 5.16% | inclusion score [7]: 2 | aggregation suppression score [8]: 0.0306 | survival [9]: 1.75 (inactive) | inhibition [10]: 15.8% (inactive) | red/green cell ratio (normalised) [11]: 0.89 (inactive) | normalised cell number [11, 18]: 1.13 | normalised cell number [11, 19]: 1 | z-score ([12]; MELAS cybrid survival, CellTiter-Glo 48 h, stronger effect = higher value): -0.0579 (inactive) and -0.205 (inactive) and 0.473 (inactive) | z-score ([12]; Rieske KO mouse fibroblast survival, CellTiter-Glo 72 h): -0.141 and -0.109 and 0.281 | remaining NAD [13]: 10 nM (inactive) | luciferase signal [14]: 72 AU (inactive) | z-score [15]: 0.865 (inactive)

NC[C@@H]1CC[C@@H](N)[C@@H](O[C@H]2[C@H](O)[C@@H](O[C@H]3O[C@H](CO)[C@@H](O)[C@H](N)[C@H]3O)[C@H](N)C[C@@H]2N)O1
inhibition [10]: -2.83% (inactive) | red/green cell ratio (normalised) [11]: 1.19 (inactive) | normalised cell number [11, 18]: 0.9 | normalised cell number [11, 19]: 1.07 | remaining NAD [13]: 10 nM (inactive)

O=C(O)CN(CCN(CC(=O)O)CC(=O)O)CC(=O)O
inhibition [1]: 13.2% | score [2]: 1.69 | rescue above control [3]: -6.51 | cytochrome c release ratio [4]: 0.54 | inhibition of aggregation [5]: 72.4% | glutamate uptake change [6]: -23.4% | inclusion score [7]: 1.5 | aggregation suppression score [8]: 1.43 | parasite load remaining [16]: 74.6% (inactive) and 69.8% (inactive) | viability [16]: 73.4% and 97.7% | inhibition [10]: 8.13% (inactive) | red/green cell ratio (normalised) [11]: 1.05 (inactive) and 0.92 (inactive) | normalised cell number [11, 18]: 1.05 and 1.23 | normalised cell number [11, 19]: 1.11 and 1.13 | fold change [17, 20]: 0.899 (inactive) | fold change [17, 21]: 3.42 | cell count [17, 22]: 11600 | cell count [17, 23]: 12900 | remaining NAD [13]: 10 nM (inactive)

COc1ccc([C@@H]2CC(=O)c3c(O)cc(O)cc3O2)cc1O
inhibition [1]: 11% | score [2]: 0.56 | rescue above control [3]: 6.5 | cytochrome c release ratio [4]: 0.93 | inhibition of aggregation [5]: 17% | glutamate uptake change [6]: 0% | inclusion score [7]: 2 | aggregation suppression score [8]: 0.264 | survival [9]: 17.8 (inactive) | parasite load remaining [16]: 25.2% (inactive) and 110% (inactive) | viability [16]: 46.9% and 88% | inhibition [10]: 4.68% (inactive) | red/green cell ratio (normalised) [11]: 0.91 (inactive) | normalised cell number [11, 18]: 1.28 | normalised cell number [11, 19]: 1.16 | fold change [17, 20]: 0.922 (inactive) and 1.13 (inactive) | fold change [17, 21]: 1.33 and 0.691 | cell count [17, 22]: 8710 and 6120 | cell count [17, 23]: 9450 and 5440 | luciferase signal [14]: 48 AU (inactive)
